{
  "source": "PubChem BioAssay (NCATS)",
  "note": "Inconclusive results are not listed. The source made the active and inactive calls. Calls follow the shape of the dose curve; as a rule, active = well fitted inhibition curve with a large enough effect in the polarisation, with a control signal flat (not every such curve was filed as active); inconclusive = small, poorly fitted or top-dose-only effect, or effect the other way; inactive = flat fitted curve, though single readings scatter; the % refers to the polarisation.",
  "data": [
    {"target": "Peptidyl-prolyl cis-trans isomerase NIMA-interacting 1 (Homo sapiens) (UniProt Q13526)", "sequence (Q13526 whole entry, looked up)": "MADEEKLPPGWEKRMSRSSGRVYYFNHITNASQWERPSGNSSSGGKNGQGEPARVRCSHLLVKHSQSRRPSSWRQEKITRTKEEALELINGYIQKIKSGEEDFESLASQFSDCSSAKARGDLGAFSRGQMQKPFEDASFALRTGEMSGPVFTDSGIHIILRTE", "assay": "qHTS Validation Assay to Find Inhibitors of Pin1 (AID 504536)", "conditions": "Pin1 fluorescence polarization peptide binding assay; series mostly up to 57.5 µM", "description": "NIH Molecular Libraries Probe Production Network [MLPCN]\nNIH Chemical Genomics Center [NCGC]\nThe unique chemical properties of Pro allow for the adoption of two completely distinct amide bond conformations (cis and trans). Peptidyl-prolyl cis/trans isomerases (PPIases) are evolutionary conserved enzymes that catalyze cis/trans isomerization of peptidyl-prolyl peptide bonds. Distinct from all other PPIases such as cyclophilins and FK506-binding proteins (FKBPs), Pin1 binds a subset of phos.Ser/Thr-Pro-containing proteins using its protein-targeting WW domain and isomerizes only specific phos.Ser/Thr-Pro bonds, which cannot be effectively catalyzed by other known PPIases.\nPin1-catalyzed conformational regulation can control a spectrum of activities of many key regulators in diverse cellular processes such as cell growth, genotoxic and other stress responses, immune response, germ cell development, neuronal differentiation and survival. Pin1 has emerged as a novel molecular timer that modulates its multiple targets at various steps of a given cellular process to synergistically control the amplitude and duration of a cellular response or process. Importantly, Pin1 is tightly regulated by multiple levels and its deregulation has an important role in a growing number of pathological conditions, including cancer, Alzheimer's disease, aging, asthma and microbial infection, providing a potentially new therapeutic option.\nThe goal of this screen is to find small-molecule inhibitors of Pin1 using a fluorescence polarization competition assay. A HiFluor-488-labeled peptide binds to the active site of Pin1 and can be displaced by compounds. Compounds were screened as a concentration-titration series that ranged from 57 uM to 0.7 nM.\nNCGC Assay Protocol Summary:\nPin1 (0.6 uM) was dispensed into black, solid 1536-well plates at 2 uL/well in 10 mM HEPES (pH 7.5), 10 mM NaCl, 0.01% Tween20, 1 mM DTT, and 1% glycerol. Then, 23 nL of compounds or DMSO were delivered to each well using a pin tool. Two uL of Pin1-1b-HiFluor488 peptide (10 mM HEPES (pH 7.5), 10 mM NaCl, 0.01% Tween20, 1 mM DTT, and 1% glycerol, 0.02 uM Pin1-1b-HiFluor488) was then dispensed, and plates were incubated at room temperature for 10 min. The plates were measured on a ViewLux plate reader for fluorescence polarization signal using a 480/20 nM nm excitation filter and 540/25 nM nm S and P emission filters with a 20 second exposure. The %Activity was determined from the corrected fluorescence polarization values. Unlabeled Pin1-1c peptide was used as a control (3.5 mM two-fold serial; 20 uM final concentration) along with a 1x (0.3 uM) and 0x (no-enzyme) Pin1 enzyme control to normalize %Activity of identified inhibitors; 0x enzyme values corresponded to 100%Activity (full inhibition), while 1x Pin1 enzyme values were used to normalize 0%Activity (no inhibition).\nConcentration-response curves were fitted to the signals arising from the resulting fluorescence polarization. The concentration-effect curves were then classified based on curve quality (r2), response magnitude and degree of measured activity, and compounds were subsequently categorized based on their curve class.\nKeywords: Peptidyl prolyl isomerase, Pin1, fluorescence polarization, MLSMR, MLPCN, NIH Roadmap, qHTS, NCGC", "values": [
      {"smiles": "c1ccc([C@H]2CN3CCSC3=N2)cc1", "outcome": "inactive"},
      {"smiles": "O=NN(CCCl)C(=O)NCCCl", "outcome": "inactive"},
      {"smiles": "Cn1cnc([N+](=O)[O-])c1Sc1ncnc2nc[nH]c12", "outcome": "inactive"},
      {"smiles": "CCN(CC)CCCC(C)Nc1ccnc2cc(Cl)ccc12", "note": "(stereo not given)", "outcome": "inactive"},
      {"smiles": "Cc1[nH]c(=O)c(C#N)cc1-c1ccncc1", "outcome": "inactive"},
      {"smiles": "O=c1[nH]cnc2[nH]ncc12", "outcome": "inactive"},
      {"smiles": "Nc1ncnc2nc(-c3ccc(N4CCOCC4)nc3)cc(-c3cccc(Br)c3)c12", "outcome": "inactive"},
      {"smiles": "NC[C@H](O)c1ccc(O)c(O)c1", "outcome": "inactive"},
      {"smiles": "CC(C)C[C@H](NC(=O)[C@@H](O)[C@H](N)Cc1ccccc1)C(=O)O", "outcome": "inactive"},
      {"smiles": "NCCCC(N)(C(=O)O)C(F)F", "note": "(stereo not given)", "outcome": "inactive"},
      {"smiles": "C[C@]12CCC(=O)C=C1CC[C@@H]1[C@@H]2[C@@H](O)C[C@@]2(C)[C@H]1CC[C@]2(O)C(=O)CO", "outcome": "inactive"},
      {"smiles": "O=c1n(CCCN2CCN(c3cccc(Cl)c3)CC2)nc2ccccn12", "outcome": "inactive"},
      {"smiles": "CCCCNc1cc(C(=O)O)cc(S(N)(=O)=O)c1Oc1ccccc1", "outcome": "inactive"},
      {"smiles": "NS(=O)(=O)c1cc2c(cc1Cl)NC=NS2(=O)=O", "outcome": "inactive"},
      {"smiles": "O=C1CCC(N2C(=O)c3ccccc3C2=O)C(=O)N1", "note": "(stereo not given)", "outcome": "inactive"},
      {"smiles": "Oc1ccc(C2CNCCc3c2cc(O)c(O)c3Cl)cc1", "note": "(stereo not given)", "outcome": "inactive"},
      {"smiles": "OC(CN1CCC(Cc2ccc(F)cc2)CC1)c1ccc(Cl)cc1", "note": "(stereo not given)", "outcome": "inactive"},
      {"smiles": "CCCC(CCC)C(=O)O", "outcome": "inactive"},
      {"smiles": "Cc1cccc(-c2[nH]c(C(C)(C)C)nc2-c2ccc3nccnc3c2)n1", "outcome": "inactive"},
      {"smiles": "O=C(Nc1nc2ccccc2n1CCN1CCOCC1)c1cccc([N+](=O)[O-])c1", "outcome": "inactive"},
      {"smiles": "Cc1cnc(NC(=O)C2=C(O)c3ccccc3S(=O)(=O)N2C)s1", "outcome": "inactive"},
      {"smiles": "CC(=O)Oc1ccccc1C(=O)O", "outcome": "inactive"},
      {"smiles": "CCC(C)N(C)C(=O)c1cc2ccccc2c(-c2ccccc2Cl)n1", "note": "(stereo not given)", "outcome": "inactive"},
      {"smiles": "Nc1ccc(S(=O)(=O)Nc2ccnn2-c2ccccc2)cc1", "outcome": "inactive"},
      {"smiles": "Cc1ccccc1C(OCCN(C)C)c1ccccc1", "note": "(stereo not given)", "outcome": "inactive"},
      {"smiles": "NNCCc1ccccc1", "outcome": "inactive"},
      {"smiles": "Cc1cn[nH]c1", "outcome": "inactive"},
      {"smiles": "CC(C[N+](C)(C)C)OC(N)=O", "note": "(stereo not given)", "outcome": "inactive"},
      {"smiles": "CCOC(=O)N1CCC(=C2c3ccc(Cl)cc3CCc3cccnc32)CC1", "outcome": "inactive"},
      {"smiles": "CC(C)(C)NCC(O)c1ccc(O)c(CO)c1", "note": "(stereo not given)", "outcome": "inactive"},
      {"smiles": "Cc1[nH]c(=O)c(C#N)cc1-c1ccc2nccn2c1", "outcome": "inactive"},
      {"smiles": "O=C1CCc2cc(OCCCCc3nnnn3C3CCCCC3)ccc2N1", "outcome": "inactive"},
      {"smiles": "Nc1nc2c(ncn2COCCO)c(=O)[nH]1", "outcome": "inactive"},
      {"smiles": "Cc1ccc(N(CC2=NCCN2)c2cccc(O)c2)cc1", "outcome": "inactive"},
      {"smiles": "N=c1nc(N2CCCCC2)cc(N)n1O", "outcome": "inactive"},
      {"smiles": "O=C(O)COCCN1CCN(C(c2ccccc2)c2ccc(Cl)cc2)CC1", "note": "(stereo not given)", "outcome": "inactive"},
      {"smiles": "CN1CCN(CCCN2c3ccccc3Sc3ccc(C(F)(F)F)cc32)CC1", "outcome": "inactive"},
      {"smiles": "CC(C)NCC(O)COc1ccc(COCCOC(C)C)cc1", "note": "(stereo not given)", "outcome": "inactive"},
      {"smiles": "NC(N)=NC(=O)c1nc(Cl)c(N)nc1N", "outcome": "inactive"},
      {"smiles": "C1COC(NC(C2CC2)C2CC2)=N1", "outcome": "inactive"}
    ]}
  ]
}
